AMA1-RON2 inh = qHTS for Inhibitors of AMA1-RON; Towards Development of Antimalarial Drug Lead: Primary Screen. Potency, µM (top dose mostly 58.2 µM), inactives show at the top dose activity change, negative = inhibition, actives largely listed as inhibitors. AlphaScreen AMA1-biotinylated RON2 peptide binding. hit rate 0.2% among 360,000;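 note: 0% = vehicle wells and -100% = peptide control; nearly all actives have a fitted effect of over 45% in size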
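AMA1 (3D7) with his tag at 25 nM final met compounds first, then biotinylated RON2 peptide at 25 nM; detection used donor plus acceptor beads, 10 µg/mL apiece, read by AlphaScreen after 30 min at room temperature.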
Pf growth 48h = Primary qHTS for delayed death inhibitors of the malarial parasite plastid, 48 hour incubation. P. falciparum luciferase growth in erythrocytes, 48 h. Potency, µM (highest dose often 28.7 µM), inactives show at the highest dose activity change, negative = inhibition, hits mostly inhibitors. hit rate 5.9% among 310,000; note: % is set by controls: 0 for no effect and ±100 for the full control effect
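Growth was read as firefly luciferase luminescence after a 48 h, 37 C, 5% CO2 exposure of compounds to reporter-bearing P. falciparum cultures (0.1% parasitemia, 2% hematocrit final) in Albumax-supplemented RPMI 1640.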
NS1 function inh = qHTS Assay for Inhibitors of Influenza NS1 Protein Function; Potency, µM (highest dose often 46.1 µM), without a hit: at the highest dose activity, positive = more growth; hit rate 0.4% among 270,000; AID 2326, 2010; calls by dose curve; note: actives are rising curves; nearly all actives have a fitted effect of over 50% in size
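S. cerevisiae expressing influenza A NS1, grown in glucose, washed, then diluted 1:100 into pH 6.0 -URA galactose medium with 23 nl compound. Growth recovery read as OD600; NS1-free strain serves as control.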
Pf growth 96h = Primary qHTS for delayed death inhibitors of the malarial parasite plastid, 96 hour incubation | P. falciparum luciferase reporter growth, 96 h | Potency, µM (doses to about 28.7 µM), without a hit: top-dose activity change, negative = inhibition, hits mostly inhibitors | hit rate 6.9% among 320,000 | AID 504834, 2011; note: % is set by controls: 0 for no effect and ±100 for the full control effect
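Plates of compound plus infected erythrocytes (2% hematocrit, 0.05% parasitemia final) incubate 96 hours, 37 C, 5% CO2. Detection reagent added; reduced luminescence from the parasites' luciferase reporter flags inhibition.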
SARS PLP yeast = qHTS of Yeast-based Assay for SARS-CoV PLP; Potency, µM (series often up to 32.9 µM), for the others: top-dose activity, positive = growth rescue, most hits filed as activators; hit rate 0.19% among 330,000; S. cerevisiae expressing SARS-CoV PLpro, growth rescue; AID 485353, 2010; calls by dose curve; note: 0% is about no effect; nearly all actives have a fitted effect of over 55% in size
HCV inh = qHTS Assay for Inhibitors of Hepatitis C Virus (HCV); Huh7.5.1 HCVcc-Cre infection, luciferase reporter, 44 h; Potency, µM (top dose mostly 41.8 µM), without a hit: top-dose activity change, negative = inhibition, actives largely listed as inhibitors; hit rate 3.4% among 340,000; AID 651820, 2012; note: % is set by controls: 0 for no effect and ±100 for the full control effect
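A cell-based infection assay in which seeded cells (1,000 per well) receive test compound after 4 h, are inoculated with HCVcc-Cre at approximately 0.5 moi, and are incubated 44 h before luminescence detection.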
Numbers without * were called inactive; i = inactive; ? = inconclusive; nt = no result given; [ ] = another dose, or the depositor's remark. Only some compounds are listed: those with a hit (about 12% of all), similar ones and a draw of the others. Unless noted, calls come from the whole dose curve; as a rule, active = well fitted curve in the direction sought with a large enough effect; inconclusive = small, poorly fitted or top-dose-only effect, or another doubt; inactive = no such curve, though single readings can be large; an effect the other way counts as inactive or inconclusive. Potency is the fitted concentration of half-maximal effect.

SMILES	AMA1-RON2 inh	Pf growth 48h	NS1 function inh	Pf growth 96h	SARS PLP yeast	HCV inh
CC(C)NC(=O)c1c(O)c2ccccc2[nH]c1=O	47.4%	10.4µM*	-61.9%	4.15µM*	-0.5%	?
CN(C(=O)Cn1nnc(-c2cccnc2)n1)C1CCCCC1	5.7%	30.4%	-8.1%	38.9%	0.6%	4.3%
O=C(N/N=C/c1ccccn1)c1ccc([N+](=O)[O-])cc1	44.5%	?	nt	8.28µM*	2.7%	3.1%
O=C(NCCCN1CCN(c2cccc(Cl)c2)CC1)c1nc(-c2ccncc2)no1	26.7%	6.57µM*	-0.4%	5.1%	1.6%	?
CCOC(=O)N1CCN(CC(O)COC2CC(C)CCC2C(C)C)CC1 (stereo not drawn)	-0.9%	?	-13.9%	nt	-3.3%	-10.4%
COc1cc(C)c(Cl)cc1S(=O)(=O)N1CCCC1	13.6%	-3.3%	2.6%	?	-2.0%	-8.3%
CN(C)c1ccc(C2Nc3ccccc3C(=O)N2NS(C)(=O)=O)cc1 (stereo not drawn)	-3.0%	11.3%	-3.4%	?	-1.0%	25.6%
COc1ccc(CN2C(=O)C(CC(C)C)Nc3ncnc(N4CCOCC4)c32)cc1 (stereo not drawn)	0.5%	?	nt	?	0.4%	20.5%
COCC(=O)N/N=C\c1ccc(OC/C=C/c2ccccc2)c(OC)c1	43.1%	4.65µM*	-41.0%	-3.3%	-1.6%	-15.6%
Clc1ccc(OCc2nn3c(C4CCCCC4)nnc3s2)cc1	-0.9%	-10.0%	-121.6%	9.28µM*	-11.4%	16.1%
CN(C)c1ccc(C(=O)C(=O)c2ccccc2)cc1	-9.8%	52.4%	-4.6%	?	-3.4%	-7.1%
COc1ccc(C(=O)[C@H]2[C@H]3C(=O)N(c4ccccc4)C(=O)[C@H]3C3C=CC=NN32)cc1 (stereo partly drawn)	-10.4%	16.5µM*	15.3%	49.6%	2.4%	1.6%
O=C1OCC/C1=C\NCCCN/C=C1\CCOC1=O	-6.9%	nt	nt	nt	nt	nt
CC(=O)c1csc(COc2ccc(Cl)cc2)n1	-3.4%	88.5%	-6.9%	131.8%	-1.0%	-4.8%
CC1CC(C)CN(CCCNC(=O)CN2C(=O)COc3ccc(S(=O)(=O)N4CCOCC4)cc32)C1 (stereo not drawn)	-4.9%	27.3%	-6.8%	57.6%	-2.6%	5.3%
CSCC[C@H](NC(=O)N1CCn2c1nc1ccccc12)C(=O)NCc1ccc(F)cc1	76.8%	?	-9.5%	11.7µM*	2.5%	16.8%
Cc1oc(-c2ccc(Cl)cc2)nc1CS(=O)CC(=O)NC1CCCC1 (stereo not drawn)	5.0%	23.8%	?	?	nt	-14.4%
C=CCNc1nc(Cl)nc(NC2CCCCC2)n1	8.4%	12.0%	-1.4%	-2.9%	0.4%	?
Cc1ccc(NC(=O)CSc2nnc(N)s2)cc1S(=O)(=O)N1CCCCC1	20.5%	?	8.6%	?	-4.5%	?
CCCCCNC(=O)Cn1c(=O)c2c(ncn2CC(C)C)n(Cc2ccccc2)c1=O	-16.5%	?	-31.0%	0.0%	-0.8%	-11.7%
COC(=O)C1=C(N)Oc2cc(C)n(CCCn3ccnc3)c(=O)c2C1c1cccc(Cl)c1 (stereo not drawn)	-12.4%	5.86µM*	-12.4%	nt	3.5%	12.9%
CCOC(=O)C1=C(N)Oc2ccc3ccccc3c2C1c1cccnc1 (stereo not drawn)	28.5%	?	0.3%	9.28µM*	-23.6%	7.0%
CN(CCc1cn[nH]c1)Cc1nc(C(c2ccccc2)c2ccccc2)no1	-6.1%	?	1.9%	-15.3%	-2.6%	7.2%
Cc1ccc(S(=O)(=O)N2CCN(c3ccnc4cc(Cl)ccc34)CC2)cc1	-14.2%	10.4µM*	-37.4%	?	-0.5%	?
Cc1cccc(N2C(=O)/C(=C/c3cccnc3)SC2=S)c1	31.9%	0.0%	-0.3%	19.9%	0.0%	-1.5%
SMILES	AMA1-RON2 inh	Pf growth 48h	NS1 function inh	Pf growth 96h	SARS PLP yeast	HCV inh
Cc1oc2c(CN3CCOCC3)c(O)ccc2c(=O)c1-c1ccc(Br)cc1	-16.9%	4.15µM*	-6.9%	13.1µM*	3.9%	5.7%
S=C(NC1CCCC1)N1CCN(c2ccccn2)CC1	9.8%	4.3%	-10.9%	2.08µM*	-6.6%	7.5%
CCc1cc2c(=O)c(-c3cnn(-c4ccccc4)c3)coc2c(CN2CCOCC2)c1O	-5.2%	?	0.4%	?	1.7%	-24.1%
COc1cc(/C=C/c2ccc3cccc(O)c3n2)ccc1O	92.5%	-60.5%	-66.9%	?	-11.3%	11.2µM*
Cc1nc2ccc(NC(=O)c3cc(S(=O)(=O)N(C)c4ccccc4)ccc3Cl)cc2s1	20.1%	1.31µM*	?	0.37µM*	-0.3%	?
O=C(Cn1nnc(-c2ccccc2NC(=O)c2ccco2)n1)Nc1ccccc1	1.7%	-23.9%	-2.9%	?	1.9%	?
O=C(CCc1nnc2ccc(NCc3ccccc3)nn12)NC1CCCCC1	5.2%	7.7%	13.6%	11.7µM*	2.3%	13.4%
CN(Cc1ccco1)C(=O)c1cccc(S(=O)(=O)N2CCN(Cc3ccccc3)CC2)c1	-5.8%	nt	nt	nt	nt	nt
CCN(c1cccc(C)c1)c1nc2ccsc2c(=O)s1	61.7%	8.2%	-1.5%	8.28µM*	-4.1%	-5.5%
COC(=O)CCCC1=CC2=CC(=O)C(C)(OC(=O)c3cccs3)C(=O)C2=CN1c1ccc(OC)cc1 (stereo not drawn)	-9.2%	6.57µM*	3.7%	13.1µM*	0.0%	17.4%
CCC(C)NC(=O)CCc1nc2ccccc2n1-c1ccccc1 (stereo not drawn)	-0.6%	-10.3%	-17.5%	29.3%	-24.3%	-17.6%
OC1(c2ccc(OC(F)F)cc2)CSC(=Nc2cccnc2)N1C1CC1 (stereo not drawn)	-24.4%	?	-48.5%	?	-7.4%	31.6µM*
COCc1cc(C)nc(NC2CC(C)(C)NC(C)(C)C2)c1C#N	4.0%	-7.9%	1.8%	4.2%	-1.5%	-4.6%
CSc1ccc2nnc(-c3cccc(F)c3)n2n1	-1.3%	-3.0%	-26.7%	?	1.7%	?
CN(C)CCCOC(=O)COc1ccc(Br)cc1	-0.2%	?	2.8%	35.8%	0.1%	6.1%
CCOc1ccc(NC(=S)NC23CC4CC(CC(C4)C2)C3)cc1	0.0%	10.4µM*	8.9%	20.9%	-4.3%	16.4%
Cc1ccc(C)c(N2CCN(S(=O)(=O)c3ccc4c(c3)NC(=O)CO4)CC2)c1	0.3%	-9.7%	-36.5%	13.1µM*	-3.6%	22.9%
